Data on 39 molecules can be found in PubChem BioAssay (EPA / NIEHS).

Several values for one entry are separate records, joined by “and”; a condition that tells them apart may be missing. Equal entries are not always repeated. Records with an inconclusive call do not appear. A structure can be active in one record and inactive in another. Activity calls are given as the source filed them. Rule for the calls: active = hit-call score of the fitted dose curve at least 0.9, where 1 is the maximum; inconclusive = response in the unintended direction; inactive = score below 0.9.

Sequence of Cellular tumor antigen p53 (Homo sapiens) (P04637 whole entry, looked up, the tested form may be a part): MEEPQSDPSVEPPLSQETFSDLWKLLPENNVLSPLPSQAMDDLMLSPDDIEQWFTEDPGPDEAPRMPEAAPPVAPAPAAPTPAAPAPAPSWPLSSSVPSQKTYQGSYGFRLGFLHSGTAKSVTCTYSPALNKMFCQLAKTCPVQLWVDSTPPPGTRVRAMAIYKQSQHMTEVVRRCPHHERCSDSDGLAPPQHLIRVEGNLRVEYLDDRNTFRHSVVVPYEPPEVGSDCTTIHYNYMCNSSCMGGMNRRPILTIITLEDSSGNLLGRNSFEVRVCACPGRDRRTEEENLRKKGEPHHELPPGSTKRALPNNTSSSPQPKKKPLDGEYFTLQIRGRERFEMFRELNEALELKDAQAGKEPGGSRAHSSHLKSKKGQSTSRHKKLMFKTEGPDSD

The experiment addresses Cellular tumor antigen p53 (Homo sapiens) (UniProt P04637). As to the kind of experiment: TOX21_p53_BLA_p3_ratio: Tox21 HCT-116 p53 Agonism Beta-lactamase Assay, Ratio, Phase 3 (AID 2283596). From the text:
TOX21_p53_BLA_p3 is a cell-based, single-readout assay that uses HCT116, a human intestinal cell line, […] in a 1536-well plate.TOX21_p53_BLA_p3_ratio is an assay readout measuring reporter gene via receptor activity and designed using inducible reporter (beta lactamase induction) detected with GAL4 b-lactamase reporter gene. The signal is derived from the ratio of cleaved (ch2) to uncleaved (ch1) reporter gene substrate used as the measure of target activity.Data from the assay component TOX21_p53_BLA_p3_ratio was analyzed into 1 assay endpoint. This assay endpoint, TOX21_p53_BLA_p3_ratio, was analyzed in the positive analysis fitting direction relative to DMSO as the negative control and baseline of activity. Using a type of inducible reporter, gain-of-signal activity can be used to understand changes in the reporter gene as they relate to the gene TP53. Furthermore, this assay endpoint can be referred to as a primary readout, because this assay has produced multiple assay endpoints where this ratio serves a reporter gene function to understand target activity. To generalize the intended target to other relatable targets, this assay endpoint is annotated to the DNA binding intended target family, where the subfamily is tumor suppressor.
Thawing Method: Place 14 mL of pre-warmed thaw medium into a 15 mL of conical tub. Remove the vial of cells to be thawed from liquid nitrogen and thaw rapidly by placing at 37C in a water bath with gentle agitation for 1-2 minutes. Decontaminate the vial by wiping with 70% ethanol before opening in a biological safety cabinet. Transfer the vial contents drop-wise into 14 mL of thaw medium in a sterile 15-mL conical tub. Centrifuge cells at 900 rpm for 4 minutes and resuspend in thaw medium. Transfer contents to the T75 tissue culture flask containing Thaw Medium and place flask in a humidified 37C/5% CO2 incubator. Switch to growth medium at first passage.Propagation Method: Aspirate medium, rinse once in DPBS, add 0.25% Trypsin/EDTA and swirl to coat the cell evenly. Add an equal volume of Growth Medium to inactivate Trypsin after 2-3 minutes incubation at 37C. Centrifuge cells at 900 rpm for 4 minutes and resuspend in growth medium. Cell should be passage or fed at least twice a week.Assay Protocol: Harvest cells from culture in growth medium and resuspend in assay medium. 2.2 Dispense 4000 cells/5 uL/well into 1536-well black/clear bottom plates using a Multidrop dispenser. After the cells were incubated at 37C for 5 hours, 23 nL of compounds dissolved in DMSO were transferred to the assay plate by a PinTool resulting in a 217-fold dilution. Incubate the plates for 16 hours at 37C, 5% CO2. Add 1 uL of 6X LiveBLAzer FRET B/G (CCF4-AM) Substrate Mixture to each well using a BioRAPTR dispenser and incubate the plates at room temperature for 2 hours. Measure fluorescence intensity at 460 and 530 nm emission and 405 nm excitation by an Envision detector. Data is expressed as the ratio of 460nm/530nm emissions. Add 4 uL of Cell-titer Glo to each well using BioRAPTR and incubate the plates at room temperature for 2 hours. Measure fluorescence intensity by a VewLux plate reader.
Take `CC1N=C(N)OC1c1ccccc1` (stereo not given): the result was inactive. On the same count and under the same terms, in the case of `Clc1ccc(C(Cl)(Cl)Cl)c(Cl)c1` it was “inactive”; in that of `O=c1oc2ccccc2c(O)c1C1CCCc2ccccc21` (stereo not given), “inactive”.

As to `CON(C)C(=O)Nc1ccc(Cl)cc1`, the outcome was inactive.

Turning to `ClC1=C(Cl)C2(Cl)C(CBr)CC1(Cl)C2(Cl)Cl` (stereo not given), the outcome was inactive. Same read-out and setting: with `C=CC[C@]1(O)CC[C@H]2[C@@H]3CCC4=CC(=O)CCC4=C3C=C[C@@]21C` the entry was “inactive”. Still for that read-out and setting: in the case of `CCC1(CC)C(=O)C=CNC1=O` it was “inactive”; in that of `[S]=[Sb](=[S])[S][Sb](=[S])=[S]`, “inactive”. Still for that read-out and setting: in the case of `O=C(N/N=C/c1ccc([N+](=O)[O-])o1)c1cc([N+](=O)[O-])cc([N+](=O)[O-])c1O` it was “inactive”. As to `CC1(C)[C@H](C(=O)O[C@H](C#N)c2cccc(Oc3ccccc3)c2)[C@@H]1C=C(Br)Br`, the result was inactive. On the same count and under the same terms, in the case of `O=C(O)/C=C/C(=O)O` it was “inactive”. In general, AC50 refers to the concentration at which the activity in the assay is half-maximal. For the molecule `Oc1cc(Cl)c(Cl)c(Cl)c1`, the AC50 was 17.3 µM (active).

For the molecule `CN(C)CCc1c[nH]c2ccc(O)cc12`, the result was inactive.

As to `COP(=O)(OC)Oc1ccc([N+](=O)[O-])cc1`, the result was inactive. The same measure, in the same setting: with `CCOP(=S)(OCC)Oc1cnc2ccccc2n1` the entry was “inactive”; with `CC(Cc1ccccc1)NC=O` (stereo not given), “inactive”; with `COc1ccc(CO)cc1`, “inactive”. The same measure, in the same setting: with `CCC1(CC)C(=O)NC(=O)N(C)C1=O` the entry was “inactive”; with `CCCCCON=O`, “inactive”. Take `N[C@@H]1C[C@H]1c1ccccc1`: the outcome was inactive. On the same count and under the same terms, with `Cc1ccc2c(C)cccc2c1` the entry was “inactive”.

With `CC[n+]1c(-c2ccccc2)c2cc(N)ccc2c2ccc(N)cc21`, the concentration at half-maximal activity (AC50) was 3.51 µM (active) and 14.1 µM (active) and 6.74 µM (active). Regarding `O=C1CC[C@@]2(O)[C@H]3Cc4ccc(O)c5c4[C@@]2(CCN3CC2CC2)[C@H]1O5`, the outcome was inactive. Consider `CCN`, for which the outcome was inactive. With `O=C1C(Cl)=C(Cl)C(=O)C(Cl)=C1Cl`, the AC50 was 4.93 µM (active) and the result was inactive.

On to `O=c1[nH]c(Cl)c(Cl)cc1Cl`, for which the outcome was inactive.

Regarding `CCCOC(=O)c1ccccc1C(=O)OCCC`, the outcome was inactive. The same measure, in the same setting: in the case of `Oc1ccc2c3c1O[C@H]1[C@@H](O)CC[C@@]4(O)[C@@H](C2)N(CC2CCC2)CC[C@]314` it was “inactive”; in that of `Oc1ccc(C(=C(Cl)Cl)c2ccc(O)cc2)cc1`, “inactive”; in that of `CCCCCc1cc(O)cc(O)c1`, “inactive”. `C[C@]12C/C(=C/O)C(=O)C[C@@H]1CC[C@@H]1[C@@H]2CC[C@@]2(C)[C@H]1CC[C@]2(C)O`: the outcome was inactive. For `O=C(NC(=O)c1c(F)cccc1F)Nc1ccc(Oc2ccc(C(F)(F)F)cc2Cl)cc1F`, the result was inactive. The same measure, in the same setting: with `O=C(O)C(Br)Br` the entry was “inactive”. Take `CCCCCCCCCCCOC(=O)c1ccccc1C(=O)OCCCCCCCCCCC`: the outcome was inactive.

For `CCC[CH2][Sn]([CH2]CCC)([O]C(C)=O)[O]C(C)=O`, the AC50 was 32.2 µM (active). On to `ClCc1ccc(Cl)cc1Cl`, for which the outcome was inactive. For the molecule `CCCC(=O)Cl`, the result was inactive. On the same count and under the same terms, with `CCCN(CC1CC1)c1c([N+](=O)[O-])cc(C(F)(F)F)cc1[N+](=O)[O-]` the entry was “inactive”; with `CCCCCCCCCCOC(=O)c1ccccc1C(=O)OCCCCCCCCCC`, “inactive”.
